Assay results from PubChem BioAssay (EPA / NIEHS).
Records with an inconclusive call do not appear. Calls of active or inactive are those of the source. Rule for the calls, unless noted: active = hit-call score of the fitted dose curve at least 0.9, where 1 is the maximum; inactive = score below 0.9.

Legend:
[1] = read-out: Interleukin-8 (IL8), CXCL8 (gene 3576); experiment: BSK_hDFCGF_IL8: BioMAP Diversity Plus: hDFCGF Assay for Interleukin-8 (IL8) Biomarker Activity (AID 2283058); settings: primary human foreskin fibroblasts; actives raise or lower the signal
In short: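 ELISA read-out of IL-8 from primary human foreskin fibroblast cultures taken 24 h after dosing; values are bidirectional fits relative to DMSO vehicle.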

[2] = BSK_hDFCGF_Proliferation: Cell Proliferation Assessment in the BioMAP Diversity Plus: hDFCGF Assay (AID 2283059); settings: primary human foreskin fibroblasts;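 note: curves fitted for both rise and fall of signal versus DMSO baseline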
In short: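 Primary human foreskin fibroblasts, sub-confluent; […]; 10% TCA fix, 0.1% SRB stain, A560 total protein. Gain/loss fitted bidirectionally vs DMSO control.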

[3] = read-out: TIMP metallopeptidase inhibitor 1 (TIMP1), TIMP1 (gene 7076); experiment: BSK_hDFCGF_TIMP1: BioMAP Diversity Plus: hDFCGF Assay for TIMP metallopeptidase inhibitor 1 (TIMP1) Biomarker Activity (AID 2283062); settings: primary human foreskin fibroblasts; actives raise or lower the signal
In short: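 ELISA readout of TIMP-1 from human dermal foreskin fibroblast cultures 24 h post-dosing. Curves were fitted in both directions against DMSO baseline, with SRB total-protein staining in parallel cultures as a cytotoxicity check.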

[4] = read-out: Monokine induced gamma interferon (MIG), CXCL9 (gene 4283); experiment: BSK_hDFCGF_MIG: BioMAP Diversity Plus: hDFCGF Assay for Monokine induced gamma interferon (MIG) Biomarker Activity (AID 2283063); settings: primary human foreskin fibroblasts; actives raise or lower the signal
In short: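 Fibroblasts (human foreskin, primary) dosed, 24 h, MIG by ELISA; fit bidirectional vs DMSO.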

[5] = read-out: Matrix Metallopeptidase 1 (MMP1), MMP1 (gene 4312); experiment: BSK_hDFCGF_MMP1: BioMAP Diversity Plus: hDFCGF Assay for Matrix Metallopeptidase 1 (MMP1) Biomarker Activity (AID 2283064); settings: primary human foreskin fibroblasts; actives raise or lower the signal
In short: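 Primary human foreskin fibroblasts in the hDFCGF system were dosed with test chemical, and MMP1 was measured by ELISA 24 h later. Values come from bidirectional curve fitting against the DMSO baseline.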

[6] = read-out: Vascular cell adhesion molecule 1 (VCAM1), VCAM1 (gene 7412); experiment: BSK_hDFCGF_VCAM1: BioMAP Diversity Plus: hDFCGF Assay for Vascular cell adhesion molecule 1 (VCAM1) Biomarker Activity (AID 2283065); settings: primary human foreskin fibroblasts; actives raise or lower the signal;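 for AC50: VCAM-1 protein level quantified by ELISA after 24 h chemical exposure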
In short: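 ELISA read-out of VCAM-1 on human skin fibroblasts, 24 h post-dose; gain or loss of signal fitted bidirectionally against DMSO baseline.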

[7] = read-out: Plasminogen activator inhibitor-1 (PAI1), SERPINE1 (gene 5054); experiment: BSK_hDFCGF_PAI1: BioMAP Diversity Plus: hDFCGF Assay for Plasminogen activator inhibitor-1 (PAI1) Biomarker Activity (AID 2283066); settings: primary human foreskin fibroblasts; actives raise or lower the signal
In short: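 Primary dermal fibroblasts (human foreskin), hDFCGF system; compound 24 h; PAI-1 by ELISA; bidirectional fit vs DMSO control.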

[8] = read-out: Intercellular Adhesion Molecule 1 (ICAM1), ICAM1 (gene 3383); experiment: BSK_KF3CT_ICAM1: BioMAP Diversity Plus: KF3CT Assay for Intercellular Adhesion Molecule 1 (ICAM1) Biomarker Activity (AID 2283067); settings: primary human keratinocytes with fibroblasts; actives raise or lower the signal
In short: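 ELISA readout of ICAM-1; KF3CT human skin co-culture (keratinocytes + foreskin fibroblasts), 24 h post-dose; gain/loss fit vs DMSO baseline.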

[9] = read-out: Interferon-gamma inducible Protein 10 (IP10), CXCL10 (gene 3627); experiment: BSK_KF3CT_IP10: BioMAP Diversity Plus: KF3CT Assay for Interferon-gamma inducible Protein 10 (IP10) Biomarker Activity (AID 2283068); settings: primary human keratinocytes with fibroblasts; actives raise or lower the signal
In short: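 In a primary skin co-culture of keratinocytes and fibroblasts, IP-10 is quantified by ELISA at 24 h after dosing. SRB staining of parallel wells monitors overt toxicity. Curves are fitted both directions against DMSO.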

[10] = BSK_KF3CT_SRB: Viability Assessment in the BioMAP Diversity Plus: KF3CT Assay (AID 2283069); settings: primary human keratinocytes with fibroblasts;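 note: total protein by sulforhodamine B staining as a cytotoxicity measure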
In short: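 Human primary keratinocyte plus foreskin fibroblast co-culture exposed to chemicals for 24 h. Total protein measured by 0.1% sulforhodamine B staining after 10% TCA fixation, read at 560 nm; bidirectional fitting versus DMSO baseline.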

[11] = read-out: C-C motif chemokine 2 (Homo sapiens) (UniProt P13500); experiment: BSK_KF3CT_MCP1: BioMAP Diversity Plus: KF3CT Assay for Monocyte Chemoattractant Protein 1 (MCP1/CCL2) Biomarker Activity (AID 2283073); settings: primary human keratinocytes with fibroblasts; actives raise or lower the signal
In short: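 KF3CT skin co-culture (keratinocytes/foreskin fibroblasts), 24 h post-dose; MCP-1 by ELISA; gain/loss of signal fit bidirectionally vs DMSO baseline.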

[12] = read-out: urokinase plasminogen activator (uPA), PLAU (gene 5328); experiment: BSK_KF3CT_uPA: BioMAP Diversity Plus: KF3CT Assay for urokinase plasminogen activator (uPA) Biomarker Activity (AID 2283075); settings: primary human keratinocytes with fibroblasts; actives raise or lower the signal
In short: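 Human keratinocyte plus foreskin fibroblast primary co-culture exposed to chemical for 24 h. uPA levels were quantified by ELISA, and activity was fitted bidirectionally against a DMSO negative-control baseline.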

CD40, CD40 (gene 958) = experiment: BSK_LPS_CD40: BioMAP Diversity Plus: LPS Assay for CD40 Biomarker Activity (AID 2283076); settings: primary human HUVEC with PBMC; actives raise or lower the signal
In short: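 ELISA readout of CD40 in HUVEC/PBMC co-culture (BSK_LPS system), 24 h post-dosing; bidirectional curve fit, DMSO baseline; parallel SRB total-protein staining for cytotoxicity.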

[13] = BSK_LPS_SRB: Viability Assessment in the BioMAP Diversity Plus: LPS Assay (AID 2283079); settings: primary human HUVEC with PBMC;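 note: total protein by sulforhodamine B absorbance as a cytotoxicity measure; measured one day after compound addition; fitted in both directions against DMSO so loss or gain of signal counts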
In short: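 HUVEC + PBMC co-culture, LPS-stimulated; compound 24 h. 10% TCA fix, 0.1% SRB stain, A560. Bidirectional fit vs DMSO.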

[14] = read-out: Macrophage colony-stimulating factor (MCSF), CSF1 (gene 1435); experiment: BSK_LPS_MCSF: BioMAP Diversity Plus: LPS Assay for Macrophage colony-stimulating factor (MCSF) Biomarker Activity (AID 2283083); settings: primary human HUVEC with PBMC; actives raise or lower the signal
In short: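 HUVEC + PBMC co-culture (human primary), 24 h post-dose; M-CSF by ELISA; gain/loss of signal fitted bidirectionally vs DMSO baseline.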

[15] = read-out: Tissue Factor, F3 (gene 2152); experiment: BSK_LPS_TissueFactor: BioMAP Diversity Plus: LPS Assay for Tissue Factor Biomarker Activity (AID 2283084); settings: primary human HUVEC with PBMC; actives raise or lower the signal
In short: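 HUVEC/PBMC co-culture, LPS-activated; CD142 ELISA read 24 h post-dose; bidirectional curve fit vs DMSO negative control.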

[16] = read-out: Vascular cell adhesion molecule 1 (VCAM1), VCAM1 (gene 7412); experiment: BSK_LPS_VCAM1: BioMAP Diversity Plus: LPS Assay for Vascular cell adhesion molecule 1 (VCAM1) Biomarker Activity (AID 2283086); settings: primary human HUVEC with PBMC; actives raise or lower the signal
In short: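 HUVEC + PBMC co-culture, LPS system; compound 24 h; VCAM-1 by ELISA; bidirectional fit vs DMSO control; parallel SRB (0.1%, TCA-fixed, 560 nm) for cytotoxicity.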

[17] = read-out: Interleukin-8 (IL8), CXCL8 (gene 3576); experiment: BSK_SAg_IL8: BioMAP Diversity Plus: SAg Assay for Interleukin-8 (IL8) Biomarker Activity (AID 2283094); settings: primary human HUVEC with PBMC; actives raise or lower the signal
In short: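 ELISA read-out of IL-8 in a primary human vascular co-culture (umbilical vein endothelium plus PBMC), taken 24 h after compound addition. Values derive from bidirectional fits against DMSO negative controls.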

[18] = BSK_SAg_SRB: Viability Assessment in the BioMAP Diversity Plus: SAg Assay (AID 2283096); settings: primary human HUVEC with PBMC;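 note: cells read one day after compound addition; hits may be either gain or loss of signal compared with DMSO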
In short: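 Endothelial/PBMC primary human co-culture; compound 24 h; fix 10% TCA, stain 0.1% SRB, A560; protein content as cytotoxicity proxy; bidirectional curve fit, DMSO = baseline.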

[19] = biological target: Peroxisome proliferator-activated receptor gamma (Homo sapiens) (UniProt P37231); experiment: OT_PPARg_PPARgSRC1_0480: Odyssey Thera (OT) 8-hour Protein-Complementation Assay for Peroxisome Proliferator-activated Receptor Gamma / SRC-1 Co-activator (AID 2283387; active = hit-call score of the fitted dose curve at least 0.9, where 1 is the maximum;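 note: nuclear to cytoplasmic split Venus YFP fluorescence ratio reporting PPARg SRC-1 interaction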)
Sequence of Peroxisome proliferator-activated receptor gamma (Homo sapiens) (P37231 whole entry, looked up, the tested form may be a part): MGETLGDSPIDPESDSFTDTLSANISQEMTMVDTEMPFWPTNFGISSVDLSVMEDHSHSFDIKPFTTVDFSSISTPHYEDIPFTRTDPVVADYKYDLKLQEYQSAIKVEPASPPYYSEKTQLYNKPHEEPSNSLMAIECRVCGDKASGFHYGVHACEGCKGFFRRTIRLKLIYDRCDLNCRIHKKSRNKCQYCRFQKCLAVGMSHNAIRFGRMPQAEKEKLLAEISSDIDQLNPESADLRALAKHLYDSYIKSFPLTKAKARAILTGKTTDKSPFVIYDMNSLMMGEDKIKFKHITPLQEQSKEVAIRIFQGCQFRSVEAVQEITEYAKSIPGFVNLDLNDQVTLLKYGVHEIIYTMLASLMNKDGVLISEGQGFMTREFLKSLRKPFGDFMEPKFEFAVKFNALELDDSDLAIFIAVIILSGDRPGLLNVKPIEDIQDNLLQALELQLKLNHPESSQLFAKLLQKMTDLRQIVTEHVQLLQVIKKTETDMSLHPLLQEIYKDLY
In short: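 HEK293T transiently transfected with PPARg and SRC-1 fused to Venus YFP fragments, compounds 8 h at 37C. Fixed, Draq5-stained cells imaged; nuclear/cytoplasmic 488 nm fluorescence ratio over at least 350 cells per image; gain fitted versus DMSO.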

Measured: AC50

CNC(=O)Oc1cc(C)c(SC)c(C)c1
active: CD40, CD40 (gene 958) 20 µM | [16] 20 µM
inactive: [1] | [2] | [3] | [4] | [5] | [6] | [7] | [8] | [9] | [10] | [11] | [12] | [13] | [14] | [15] | [17] | [18]

Clc1ccc(-c2ccccc2)cc1
inactive: [1] | [2] | [3] | [4] | [5] | [6] | [7] | [8] | [9] | [10] | [11] | [12] | CD40, CD40 (gene 958) | [13] | [14] | [15] | [16] | [17] | [18]

CCC(C)c1cc([N+](=O)[O-])cc([N+](=O)[O-])c1OC(=O)C=C(C)C (centres undefined)
inactive: [1] | [17]
active: [2] 5.09 µM | [3] 12 µM | [4] 9.88 µM | [5] 12.3 µM | [6] 5.91 µM | [7] 3.95 µM | [8] 25 µM | [9] 13.9 µM | [10] 31.7 µM | [11] 36.7 µM | [12] 30.3 µM | CD40, CD40 (gene 958) 7.46 µM | [13] 13.3 µM | [14] 13 µM | [15] 33.5 µM | [16] 20 µM | [18] 15.3 µM

O=c1[nH]c(Cl)c(Cl)cc1Cl
inactive: [1] | [2] | [3] | [4] | [5] | [6] | [7] | [8] | [9] | [10] | [11] | [12] | CD40, CD40 (gene 958) | [13] | [14] | [15] | [16] | [17] | [18]

COC(C)(C)CCC[C@H](C)C/C=C/C(C)=C/C(=O)OC(C)C
inactive: [1] | [8] | [10] | [11] | [12] | [17]
active: [2] 31.2 µM | [3] 29.8 µM | [4] 33.2 µM | [5] 32.5 µM | [6] 25 µM | [7] 28.4 µM | [9] 33.6 µM | CD40, CD40 (gene 958) 20 µM | [13] 29.5 µM | [14] 20.5 µM | [15] 26.8 µM | [16] 27.4 µM | [18] 33.3 µM

CCOP(=O)(OCC)Oc1ccc([N+](=O)[O-])cc1
inactive: [19]

COc1ccc(CO)cc1
inactive: [1] | [2] | [3] | [4] | [5] | [6] | [7] | [8] | [9] | [10] | [12] | CD40, CD40 (gene 958) | [13] | [14] | [15] | [16] | [17] | [18]
